Measurements from PubChem BioAssay AID1326 (NMMLSC, 2008).
Screen size: about 190,000 compounds; about 130 (0.068%) were called active. The sample holds actives, similar compounds and a random draw of the others, so the mix is not that of the screen. Unmarked numbers belong to inactive results. Cut-off read from the data, not from the text of the source: active = inhibition above about 40%; inactive = the rest.

target: ATP-dependent translocase ABCB1 (Homo sapiens) (UniProt P08183); assay: blockers of ABCB1-mediated dye efflux – cell-based, multiplex, flow cytometry, ABCG2 counter-screen, primary screen (AID 1326); conditions: CCRF-Adr cells, JC-1 efflux, at 6.6 µM, active compounds read high;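 note: 0% = vehicle and 100% = reference inhibitor; higher value means more JC-1 retained so stronger ABCB1 efflux block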
Sequence (P08183 whole entry, looked up): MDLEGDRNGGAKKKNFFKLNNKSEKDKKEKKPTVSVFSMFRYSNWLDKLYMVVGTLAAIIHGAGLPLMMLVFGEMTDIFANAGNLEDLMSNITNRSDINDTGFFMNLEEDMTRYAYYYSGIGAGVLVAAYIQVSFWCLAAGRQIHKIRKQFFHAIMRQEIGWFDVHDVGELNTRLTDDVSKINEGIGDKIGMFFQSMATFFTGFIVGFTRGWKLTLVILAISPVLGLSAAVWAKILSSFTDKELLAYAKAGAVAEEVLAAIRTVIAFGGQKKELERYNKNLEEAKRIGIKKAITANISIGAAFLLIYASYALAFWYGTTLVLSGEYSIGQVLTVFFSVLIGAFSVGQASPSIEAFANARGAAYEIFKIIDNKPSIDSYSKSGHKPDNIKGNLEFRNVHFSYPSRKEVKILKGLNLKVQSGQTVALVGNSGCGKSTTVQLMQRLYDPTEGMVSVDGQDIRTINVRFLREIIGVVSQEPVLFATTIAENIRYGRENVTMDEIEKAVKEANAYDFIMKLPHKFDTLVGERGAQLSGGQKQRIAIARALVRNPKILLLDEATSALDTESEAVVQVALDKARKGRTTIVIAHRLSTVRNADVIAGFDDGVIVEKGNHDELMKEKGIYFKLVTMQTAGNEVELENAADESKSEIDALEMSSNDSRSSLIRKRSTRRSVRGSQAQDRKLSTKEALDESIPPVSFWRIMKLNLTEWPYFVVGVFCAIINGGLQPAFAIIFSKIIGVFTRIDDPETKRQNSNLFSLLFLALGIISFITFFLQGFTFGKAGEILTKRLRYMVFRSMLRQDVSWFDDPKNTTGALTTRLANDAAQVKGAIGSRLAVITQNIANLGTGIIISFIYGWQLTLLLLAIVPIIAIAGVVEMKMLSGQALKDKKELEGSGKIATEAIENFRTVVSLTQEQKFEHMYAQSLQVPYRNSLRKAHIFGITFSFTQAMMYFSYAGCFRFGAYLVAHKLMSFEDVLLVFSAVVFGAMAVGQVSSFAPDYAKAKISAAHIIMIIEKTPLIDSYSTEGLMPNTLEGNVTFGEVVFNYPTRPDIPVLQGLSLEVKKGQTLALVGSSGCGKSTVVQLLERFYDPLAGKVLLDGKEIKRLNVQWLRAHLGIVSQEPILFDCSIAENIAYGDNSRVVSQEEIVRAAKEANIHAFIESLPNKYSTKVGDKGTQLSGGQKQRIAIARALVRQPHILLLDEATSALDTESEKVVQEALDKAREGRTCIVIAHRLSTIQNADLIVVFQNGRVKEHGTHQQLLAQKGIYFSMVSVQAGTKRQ

SMILES	inhibition
CC(=O)c1ccc(NC(=O)CSC(=S)N2CCCC2)cc1	0.83%
CCc1ccc(Nc2nnc(SCC(=O)c3ccc4c(c3)NC(=O)CO4)s2)cc1	-0.13%
Cc1nnc(SCCCCSc2nnc(C)c(=O)[nH]2)[nH]c1=O	1.4%
C/C(=N/OC(=O)c1cccc(C(F)(F)F)c1)c1cnccn1	-0.43%
COc1ccc(/C=N/Nc2ncnc3sc4c(c23)CCCC4)cc1O	-0.22%
CCC(C)(C)NC(=O)C(c1cccc(OC)c1OC)N(CC(C)C)C(=O)CCC(=O)Nc1cc(C)on1 (stereo not drawn)	1.31%
COC(=O)c1nn(-c2cccc(Cl)c2)ccc1=O	-0.18%
CC(C)CCN1CCN(C/C=C/c2ccco2)CC1CCO (stereo not drawn)	0.24%
CCOC(=O)NC(=O)CSc1nnc(SCCC(=O)O)s1	0.52%
COC(=O)c1cc(NC(=O)CN2CCN(C(C)=O)CC2)cc(C(=O)OC)c1	1.14%
Cc1cccc2cc(CN(Cc3cccs3)C(c3nnnn3C3CCCC3)C(C)C)c(=O)[nH]c12 (stereo not drawn)	61.7% (active)
Cc1ccc(C)c(NC(=O)CCC(=O)N/N=C2/CC(=O)CC(C)(C)C2)c1	0.24%
O=c1[nH]c2cccnc2n(CCNc2ncc(C(F)(F)F)cc2Cl)c1=O	0.11%
N=C1C(c2nc3ccccc3s2)=C(O)CN1NC(=O)c1ccc([N+](=O)[O-])cc1	-0.23%
CCN(CC)CCNS(=O)(=O)c1ccc(/C=C/C(=O)O)cc1	0.17%
COc1ccc(-n2nnnc2SCC(=O)NCc2cccs2)cc1	2.4%
O=C(C1CC1)N1N=C2CCCCC2C1(O)C(F)(F)F (stereo not drawn)	0.21%
Cc1cc(C)cc(C(=O)NC(=S)Nc2ccc3[nH]c(=O)[nH]c3c2)c1	-0.17%
CCOC(=O)c1ccc(NC(=S)Nc2cc(C)cc(C)n2)cc1	1.25%
N#Cc1c(NC(=O)C2CCCO2)sc2c1CCCCC2 (stereo not drawn)	1.4%
Cc1ccc(O)c(-c2cc(C(=O)Nc3c(C)n(C)n(-c4ccccc4)c3=O)[nH]n2)c1	0.33%
O=C1CN(C(=O)CN2C(=O)NC3(CCCCC3)C2=O)c2ccccc2N1	0.2%
CS(=O)(=O)c1ccc2nc(NC(=O)c3ccc(Cl)nc3)sc2c1	0.4%
N#Cc1ccccc1NC(=O)c1cccc(COc2ccc(Cl)cc2Cl)c1	-0.17%

SMILES	inhibition
COc1ccc(C2=NN(C(=O)CCC(=O)O)C(c3cccs3)C2)cc1OC (stereo not drawn)	0.01%
CC(=O)N(CN1C(=O)C2C3C=CC(C3)C2C1=O)c1cccc(Cl)c1 (stereo not drawn)	0.48%
CCN1/C(=C\c2ccc3ccccc3[n+]2CC)Sc2cc(C)ccc21	19.6%
COCC(C)n1c(C)cc(C(=O)COc2ccc(C)nc2[N+](=O)[O-])c1C (stereo not drawn)	0%
Cc1ccsc1C1C(C#N)=C(N)OC2=C1C(=O)CC(C)(C)C2 (stereo not drawn)	0.69%
COC(=O)c1ccc(OCC(O)CN(CCO)CC(O)Cn2ccc3ccccc32)cc1 (stereo not drawn)	0.69%
COc1cc(OC)c(C(=O)N2CCCC2)cc1OC	1.33%
Cc1cccc(C)c1OCC(O)CN1CCCCC1 (stereo not drawn)	0.13%
Cc1ccc(SCCC(=O)OCC(=O)Nc2ncc(Cl)cc2Cl)cc1	0.04%
CC(C)NC(=O)c1ccc(Cl)cc1Cl	-0.21%
CCn1c(-c2cccnc2Cl)nc2cc(C)c(C)cc21	0.26%
C=CCc1cccc2cc(C(=O)NC3CCCC3)c(=O)oc12	1.75%
CC(=O)Nc1ccc(C(=O)CSc2nc3ccc(C)cc3[nH]2)cc1	-0.95%
CCC(C(=O)Nc1ccc(C(C)C)cc1)c1ccccc1 (stereo not drawn)	0.19%
NNc1nc2c(Cl)cccc2s1	-1.62%
COc1ccc(C(=O)COC(=O)c2nn(C)c(=O)c3ccccc23)c(OC)c1	0.19%
NS(=O)(=O)c1ccc(CCNC(=O)c2ccc(Cl)cc2[N+](=O)[O-])cc1	1.3%
Cc1nn(CCOc2ccc(Br)cc2)c(C)c1[N+](=O)[O-]	1.06%
O=C(C1CCCO1)N1CCN(C(=S)NC2CC2)CC1 (stereo not drawn)	0.55%
COC(=O)c1ccc(CSc2nncn2N)cc1	-0.7%
COc1ccc(-c2[nH]ncc2CN(Cc2nccn2C)C(C)C)cc1F	2.14%
O=C(CN1CCCCCC1)NCCN1C(=O)S/C(=C\c2ccccc2Cl)C1=O	0.67%
COc1ccc(C(=O)Nc2ccc(N3CCC(C)CC3)cc2)cc1Br	1.32%
N#Cc1c(NC(=O)c2ccc(N3CCOCC3)c([N+](=O)[O-])c2)sc2c1CCCC2	0.71%

SMILES	inhibition
Cc1cc(C)cc(NC(=O)N2CCCCCCC2)c1	2.76%
CC(C)(C)n1ncc2c(=O)n(Cc3ccc(Cl)cc3)cnc21	0.59%
COc1ccc(Cn2c(=O)cc(C)[nH]c2=S)cc1	1.2%
CCCCN1C(=S)NC[C@@H]1C(C)CC (stereo partly drawn)	0.02%
CCOC(=O)C1(C)NC(c2ccco2)C2C(=O)N(c3ccccc3)C(=O)C21 (stereo not drawn)	0.47%
CN(C)c1ccc(Nc2c3c4c(cccc4n(C)c2=O)C(=O)c2ccccc2-3)cc1	13.5%
COc1cc(CNC2CCCC2)c(Br)cc1OCc1ccccc1	0.98%
O=C(CCS(=O)(=O)Cc1ccccc1)Nc1ccc2c(c1)OCCO2	0.73%
COc1ccc(S(=O)(=O)N(C)CC(=O)N2CCCC2)cc1Cl	1.26%
CCC(=O)c1ccc(N2CCN(C(=O)c3cc([N+](=O)[O-])ccc3F)CC2)c(F)c1	2.09%
Cc1ccc(CNC(=O)CCNS(=O)(=O)c2ccc(Br)s2)cc1	-0.56%
C/C(=N\Nc1ncc(Cl)cc1Cl)c1cccs1	0.7%
O=S(=O)(c1ccccc1)c1nc(-c2ccccc2F)oc1NCc1cccnc1	5.26%
CC(=O)c1ccc(NC(=O)C(C)NCc2ccc(Cl)cc2)cc1 (stereo not drawn)	0.85%
CN(C)c1ccc(/C=N/NC(=O)C(O)c2ccc(Br)cc2)cc1 (stereo not drawn)	0.7%
COC(=O)c1ccc(COC(=O)c2cnccn2)cc1	0.17%
O=C(c1ccc(N2CCOCC2)c([N+](=O)[O-])c1)N1CCN(S(=O)(=O)c2cccs2)CC1	0.44%
Cc1ccccc1OCC(O)CN1CCN(c2ccccn2)CC1 (stereo not drawn)	2.19%
CN1CCN(/N=C/c2ccc(C#N)cc2)CC1	1.07%
O=C(CN(c1cccc(Cl)c1)S(=O)(=O)c1ccccc1)NN=C1CCCC1	0.27%
Cc1cc(/C=C2/SC(=O)N(CC(=O)N3CCCC3)C2=O)ccc1N1CCOCC1	1.48%
COc1cc(NC(=S)NCc2ccc(S(N)(=O)=O)cc2)cc(OC)c1	-0.49%
CN(CC(=O)Nc1ccccc1F)CC(=O)Nc1ccccc1Br	-0.22%
CCCc1cc(=O)[nH]c(SCc2cc(=O)oc3c(C)c(C)ccc23)n1	-1.22%

SMILES	inhibition
COC(=O)C(C(=O)Nc1cccc(Cl)c1C)C1CCCC1 (stereo not drawn)	-0.03%
C/C(CC1CC(C)(C)OC1=O)=N/Nc1nc(-c2ccccc2)cs1 (stereo not drawn)	-0.4%
CCn1c(COc2c(C)cccc2C)nnc1SCc1nc2ccccc2c(=O)[nH]1	0.72%
Cc1ccc(C(NC(=O)N2CCCC2)C(Cl)(Cl)Cl)cc1F (stereo not drawn)	0.9%
C=C(C)c1cccc(C(C)(C)NC(=O)NCCN(CC)CC)c1	0.61%
CS(=O)(=O)N1CCC(C(=O)N2CCN(c3ccccc3)CC2)CC1	0.86%
CCn1c(SCC(=O)Nc2nccs2)nnc1-c1ccco1	0.22%
Cc1c(CCOC(=O)c2cc([N+](=O)[O-])ccc2Cl)sc[n+]1CCCCS(=O)(=O)[O-]	1.17%
COCCCNC(NC(=O)c1ccc(OC)cc1)C(Cl)(Cl)Cl (stereo not drawn)	0.77%
COc1ccc(NS(=O)(=O)c2cc(NC(=O)C3CCCCC3)ccc2N2CCOCC2)cc1	0.89%
C/C(=N\NC(=O)C(N)=O)c1ccc2c(c1)OCCO2	1.58%
CN(C)CCOc1ccc(Cl)cc1C(C)(C)C	0.53%
Cc1c(CCO)sc[n+]1CC(=O)OC12CC3CC(CC(C3)C1)C2	0.29%
Cc1nc(CN2CCN(C(=O)CCc3nnc(Cc4c[nH]c5ccccc45)o3)CC2)cs1	-1.57%
COc1ccccc1NC(=O)c1cc(Cl)nnc1Cl	1.04%
C=CCn1c(SCc2ccc(Cl)c(Cl)c2)nnc1C(CO)NC(=O)c1ccc(OC)cc1 (stereo not drawn)	1.4%
COC(=O)CC1=NN(c2nc(C)cc(C)n2)C(=O)C1	3.04%
S=c1[nH]nc(NCCc2ccccc2)s1	-0.12%
Cc1c(CCOC(=O)CC23CC4CC(CC(C)(C4)C2)C3)sc[n+]1Cc1ccc([N+](=O)[O-])cc1	53.8% (active)
Cc1ccc(Nc2c(F)c(F)c(F)c(F)c2C(=O)O)c(C)c1	-0.24%
NS(=O)(=O)c1ccc(NC(=O)/C=C/c2ccccc2Cl)cc1	0.51%
